Bioassay records: PubChem BioAssay, National Center for Advancing Translational Sciences (NCATS)
SMN2 splice up = qHTS Assay for Enhancers of SMN2 Splice Variant Expression | HEK293 SMN2-luciferase splicing reporter, luminescence, 30-36 h | AID 1458, 2008 | Potency, µM (titrated, usually from 46.1 µM), inactives show at the top dose activity change, positive = activation, actives largely listed as activators | actives 2.8% (n = 210,000); also: % of control where 0% means no effect; nearly all actives have a fitted effect of over 55% in size
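qHTS luciferase splicing reporter: luminescence rises when SMN2 exon 7 is included in transfected HEK293 cells. Compound exposure lasted 30-36 h at 37C, with 4.5 mM final sodium butyrate as control, followed by a ONE-Glo read.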
NPC1 prom act = qHTS Assay for NPC1 Promoter Activators | Huh7 NPC1 promoter luciferase reporter, 24 h | Potency, µM (top dose mostly 9.22 µM), for inactives: at the top dose activation, most hits filed as activators | actives 2.4% (n = 320,000) | AID 485313, 2010; also: % of control where 0% means no effect; nearly all actives have a fitted effect of over 60% in size
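In 1536-well qHTS, Huh7 cells harboring an NPC1 promoter–luciferase construct received compound for 24 h; activation was quantified by luminescence following luciferase reagent addition.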
FLuc modulator = qHTS profiling assay for firefly luciferase inhibitor/activator using purifed enzyme and Km concentrations of substrates (counterscreen for miR-21 project). Luciferin 4-monooxygenase (Photinus pyralis), P08659. purified FLuc, Km substrates, luminescence inhibition. Potency, µM (top dose mostly 57.5 µM), for inactives: top-dose activity change, negative = inhibition, hits mostly inhibitors. actives 6.9% (n = 360,000). AID 588342, 2011;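 also: plate controls were vehicle for no effect and reference inhibitor for full effect; nearly all actives have a fitted effect of over 55% in size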
Target sequence (P08659 whole entry, looked up): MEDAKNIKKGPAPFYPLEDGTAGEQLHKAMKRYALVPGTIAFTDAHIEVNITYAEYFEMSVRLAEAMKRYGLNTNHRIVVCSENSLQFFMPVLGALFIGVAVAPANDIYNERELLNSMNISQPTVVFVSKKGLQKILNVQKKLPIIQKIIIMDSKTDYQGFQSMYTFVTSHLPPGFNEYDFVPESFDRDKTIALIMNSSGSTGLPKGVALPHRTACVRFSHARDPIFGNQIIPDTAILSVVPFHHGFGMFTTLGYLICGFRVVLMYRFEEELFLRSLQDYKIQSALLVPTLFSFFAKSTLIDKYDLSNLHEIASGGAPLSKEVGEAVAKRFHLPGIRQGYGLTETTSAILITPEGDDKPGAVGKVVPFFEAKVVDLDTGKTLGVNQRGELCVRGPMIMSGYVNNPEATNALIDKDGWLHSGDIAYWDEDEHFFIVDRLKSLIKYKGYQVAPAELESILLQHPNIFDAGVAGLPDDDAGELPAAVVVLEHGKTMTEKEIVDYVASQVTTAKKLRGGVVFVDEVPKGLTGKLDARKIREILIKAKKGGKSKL
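Biochemical qHTS of compounds, final roughly 60 µM downward over six points, against 10 nM purified firefly luciferase using Km concentrations of substrates (10 uM D-luciferin, 10 uM ATP) in Tris acetate pH 7.5 buffer; luminescence output.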
Rab9 promoter act = qHTS Assay for Rab9 Promoter Activators; actives 2.8% (n = 320,000); Potency, µM (highest dose often 9.22 µM), inactives show at the top dose activation, negative = inhibition, usual class: activators; Huh7 Rab9 promoter-luciferase reporter, luminescence, 24 h; also: % of control where 0% means no effect; nearly all actives have a fitted effect of over 60% in size
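Luminescence from Amplite-detected luciferase (10 minutes, ambient) reports Rab9 promoter activation. Before that, stable Rab9-luciferase Huh7 cells (1500/well, reduced-serum OP-MEM I plus 10% FBS) were exposed to compound for 24 hours at 37C.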
ELG1 genotox = qHTS screen for small molecules that induce genotoxicity in human embryonic kidney (HEK293T) cells expressing luciferase-tagged ELG1; HEK293T ELG1-luciferase reporter, luminescence, 16 h; Potency, µM (titrated, usually from 46 µM), inactives show at the top dose activity change, positive = activation, most hits filed as activators; actives 1.3% (n = 330,000); also: % of control where 0% means no effect; nearly all actives have a fitted effect of over 60% in size
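Genotoxicity was scored as increased ELG1-luciferase reporter signal, measured by ONE-Glo luminescence (30 min, room temperature). Compound or vehicle exposure of the HEK293T reporter cells lasted 16 hr at 37°C.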
KinaseGlo FLuc = Counterscreen for Luciferase (Kinase-Glo TM) Inhibition. AID 1379, 2008. Potency, µM (highest dose often 38.3 µM), without a hit: top-dose activity change, negative = inhibition, hits mostly inhibitors. Kinase-Glo luciferase, ATP luminescence, 8 min. actives 0.28% (n = 200,000); also: % is scaled to controls: 0 for no effect and ±100 for the full control effect; nearly all actives have a fitted effect of over 60% in size
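Luminescence was the read-out, taken after 8-minute incubation at ambient temperature. Luciferase turned over luciferin with 10 uM ATP in imidazole pH 7.2 buffer containing KCl, MgCl2, Tween 20 and BSA.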
* marks the source's active call; other numbers are inactive results; ? = inconclusive; / = no result shown. In the library only some 7.5% were active in any assay of this set; here they are far more common. Calls follow the shape of the dose curve; as a rule, active = well fitted curve in the direction sought with a large enough effect; inconclusive = small, poorly fitted or top-dose-only effect, or another doubt; inactive = no such curve, though single readings can be large; an effect the other way counts as inactive or inconclusive. Potency is read from the fitted curve at half-maximal effect.

SMILES	SMN2 splice up	NPC1 prom act	FLuc modulator	Rab9 promoter act	ELG1 genotox	KinaseGlo FLuc
COc1ccc(Nc2nnc(SCC(=O)c3cc4ccccc4o3)s2)cc1	/	20%	-17%	2%	2%	/
O=C(/C=C/c1ccccc1)Nc1cccnc1Oc1ccccc1F	/	?	4.8µM*	?	9%	/
Oc1ccccc1/C=N/NC(=S)NC1CC2CCC1C2 (stereo not drawn)	/	2µM*	27µM*	2.8µM*	12%	/
OCC(CO)(CO)N=Cc1c(O)ccc2ccccc12	-9%	-2%	0%	11%	-11%	1%
c1ccc(-c2nc3ccccc3s2)nc1	16µM*	1.4µM*	3.8µM*	1.4µM*	?	?
O=C(Nc1ccccn1)c1ccc(Cl)c(S(=O)(=O)N2CCCCCC2)c1	/	19%	21µM*	?	-1%	/
CC(Oc1ccc(Br)cc1)C(=O)Nc1cc(Cl)ccc1N1CCN(C)CC1 (stereo not drawn)	/	-2%	-23%	0%	-3%	/
CCc1nc(-c2ccc(-c3ccc(OC)cc3)nc2OC)no1	?	?	21µM*	?	?	2%
CC(C)(C)c1ccc(C(=O)NC(=S)Nc2ccc(N3CCOCC3)cc2)cc1	2.8µM*	-7%	-9%	-4%	11%	-3%
CCOC(=O)c1sc(=NC(=O)c2ccc(OC(C)C)cc2)n(C)c1C	-5%	-18%	-3%	1%	5%	0%
Cc1ccc(NC(=O)COC(=O)C2CC2(Cl)Cl)cc1C (stereo not drawn)	-8%	1%	8.5µM*	-1%	3%	3%
CCOC(=O)c1cnn(-c2ncnc3sc(CC)cc23)c1N	13%	-3%	13µM*	3%	4%	-2%
COc1cc2c(cc1O)CCC1C2CC[C@]2(C)[C@@H](O)CC[C@@H]12 (stereo partly drawn)	-24%	/	/	/	/	-2%
COc1ccc(Nc2nnc(SCC(=O)c3cc(C)n(CC4CCCO4)c3C)s2)cc1 (stereo not drawn)	-27%	9%	3.8µM*	9%	2%	-3%
O=C(CCS(=O)(=O)c1ccccc1)Nc1ccc(S(=O)(=O)Nc2ncccn2)cc1	/	-3%	-1%	1%	7%	/
O=C(Nc1ccc(Cl)cc1)N1CC=CCC1	-10%	?	17µM*	?	22%	1%
CCCOc1cccc(-c2cc(C(=O)N/N=C/c3cccnc3)c3ccccc3n2)c1	/	2%	7.6µM*	-4%	-15%	/
O=C(c1ccco1)N1N=C(c2ccc(Cl)cc2)CC1c1ccco1 (stereo not drawn)	/	-2%	?	-1%	-2%	/
CCN1C(=O)[C@H]2[C@@H](c3ccc(-c4ccc5c(c4)OCO5)c(OC)c3)N[C@@](C)(C(=O)OC)[C@H]2C1=O	/	/	/	/	2%	/
Cc1ccccc1NC(=O)NC1(C(=O)NCC2CCCO2)CCCCC1 (stereo not drawn)	/	-2%	1%	-3%	2%	/
O=C(/C=C/c1ccccc1)c1c[nH]c2ccccc12	/	0.63µM*	0.19µM*	0.35µM*	?	/
Cc1ccc(-c2cc(N)n3nc(-c4ccc(C)cc4)cc3n2)cc1	-26%	0%	1%	-1%	-3%	-3%
CCCN(CCC)C(=O)SCC	-6%	/	/	/	/	/
Cc1nn(-c2ccccc2)c(OC(=O)c2cccc(Br)c2)c1S(=O)(=O)c1ccccc1	4%	/	?	/	/	/
COC(=O)c1ccc(NC(=O)NCCn2nnc3cc(S(=O)(=O)N(C)C)ccc32)cc1	/	/	-2%	/	/	/
SMILES	SMN2 splice up	NPC1 prom act	FLuc modulator	Rab9 promoter act	ELG1 genotox	KinaseGlo FLuc
Cc1c(/C(O)=C2/C(=O)C(=O)N(CCN3CCOCC3)C2c2ccccn2)cnn1-c1ccccc1 (stereo not drawn)	-27%	-10%	17µM*	-17%	?	-1%
CNC(=S)N/N=C/c1ccc(-c2ccc(Cl)c([N+](=O)[O-])c2)o1	/	-3%	-10%	-3%	0%	-11%
Cc1ccc(Nc2n[nH]c(C)c2[N+](=O)[O-])cc1C	11µM*	1.6µM*	3µM*	1.1µM*	?	-6%
C(=N\Nc1nc2ccccc2s1)/c1ccc2c(c1)OCO2	1µM*	4µM*	0.76µM*	1.3µM*	?	-2%
CCOC(=O)c1ccc(CC(=O)c2ccc(O)cc2O)o1	-2%	-5%	5%	2%	-15%	0%
Cc1nc2sc(-c3ccccc3)nn2c(=O)c1Br	5.6µM*	3.2µM*	8.5µM*	2.2µM*	?	?
COc1cccc(NC(=O)c2ccccc2-c2nc(-c3cccc(C)c3)no2)c1	-5%	?	17µM*	26%	1%	-3%
Cn1sc(NC(=O)c2cccc(Cl)c2)nc1=O	17%	?	19µM*	24%	13%	-4%
CCC(CC)C(=O)Nc1cc(-c2nc3cccnc3s2)ccc1C	/	/	12µM*	/	/	/
COc1ccc(C(=O)C2CCN(C(=S)NCCc3ccc(OC)c(OC)c3)CC2)cc1	/	-9%	19µM*	-20%	-4%	-4%
CCn1c(/C=N/c2nc3ccccc3n2C)nc2ccccc21	-6%	-2%	-17%	2%	-2%	0%
COC(=O)c1sccc1NC(=O)c1cccc(OC)c1	0%	10%	?	0%	1%	-3%
O=C1NC2(C=Cc3c(ccc4ccccc34)O2)Oc2ccccc21 (stereo not drawn)	-5%	?	6µM*	28%	15%	0%
Cc1cc(C)nc(NS(=O)(=O)c2ccc(NC(=O)COc3ccc(C(C)(C)C)cc3)cc2)n1	-9%	/	11µM*	/	/	/
COC(=O)c1ccccc1NS(=O)(=O)c1cc2c(cc1C)N(C)CCO2	/	/	-10%	/	/	/
CC(C)CC(=O)Nc1ccc(C(=O)COC(=O)C2CC(=O)N(Cc3ccccc3)C2)cc1 (stereo not drawn)	/	-3%	3%	2%	0%	/
C=CCSc1nnc(-c2ccc(Cl)cc2Cl)o1	?	0.71µM*	1.3µM*	0.45µM*	?	8%
CCCCc1ccc(-c2nc(-c3ccncc3)no2)cc1	13µM*	0.45µM*	1.9µM*	0.35µM*	23µM*	-7%
CCCCC(=O)OCC(=O)Nc1ccc(OC(F)F)cc1	-16%	0%	?	8%	1%	-3%
O=C(/C=C/c1ccc2ccccc2n1)N1CCN(S(=O)(=O)c2ccccc2F)CC1	/	-9%	-3%	-10%	-4%	/
C/C(=N\NC(=O)c1ccc(CSc2nncn2C)cc1)c1cccs1	13µM*	?	24µM*	3.5µM*	?	-5%
CCn1nc(NS(=O)(=O)c2ccccc2)c2cc3ccc(C)cc3nc21	/	-4%	?	-6%	0%	/
